From PubChem
Sampled rows, rich in hits. Any-hit rate of the full collection: about 2.5%.
MEKK3 PB1 HTS = modulators of MEKK3-MEK5 PB1 binding, primary screen, biochemical, wildtype MEKK3, multiplex bead flow cytometry, Alexa488-MEK5; bead-based flow cytometry, Alexa488-MEK5 binding to MEKK3; actives lie on both sides; 0 = blocked by unlabeled MEK5, 100 = vehicle; 290,000 tested, 1.4% active; binding response (% of control), % at 10 µM; AID 1529, 2009; Mitogen-activated protein kinase kinase kinase 3 (Homo sapiens), Q99759;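 active = binding response more than 3 SD above or below the average of its plate-row segment, actives on both sides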;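 also: Alexa488 bead fluorescence after subtracting the streptavidin-only scavenger bead signal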
MEKK2 WT-MEK5 = modulators of MEK5 binding to wildtype MEKK2, primary screen, biochemical, multiplex bead flow cytometry, Alexa488-MEK5. Alexa488-MEK5 binding to MEKK2 WT; actives lie on both sides. 290,000 tested, 1.1% active. binding response (% of control), % at 10 µM. Mitogen-activated protein kinase kinase kinase 2 (Homo sapiens), Q9Y2U5; in the data active = binding response below about 67% or above about 130%
Rce1 inh = yeast Rce1p protease inhibitors, primary screen, biochemical, fluorescence, cell-free homogeneous. CAAX prenyl protease 2 (Saccharomyces cerevisiae (strain ATCC 204508 / S288c)), Q03530. calls only. 290,000 tested, 0.27% active. yeast membranes, quenched prenylated peptide cleavage fluorescence;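 active = fall in fluorescence gain of 50% or more versus controls, with final raw signal at or below 3038400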
Target sequence (Q03530 whole entry, looked up): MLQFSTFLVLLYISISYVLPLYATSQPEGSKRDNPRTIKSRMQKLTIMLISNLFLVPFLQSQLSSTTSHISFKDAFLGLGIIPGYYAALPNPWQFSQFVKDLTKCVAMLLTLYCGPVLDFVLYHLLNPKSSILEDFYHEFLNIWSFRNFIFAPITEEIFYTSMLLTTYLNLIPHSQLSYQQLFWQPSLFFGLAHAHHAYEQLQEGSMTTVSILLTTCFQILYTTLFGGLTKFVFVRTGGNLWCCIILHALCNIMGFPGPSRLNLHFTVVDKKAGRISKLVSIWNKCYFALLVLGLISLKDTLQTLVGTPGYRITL
MEKK2 mut-MEK5 = MEK5 binding signal on mutant MEKK2 PB1, primary screen, biochemical, multiplex bead flow cytometry, Alexa488-MEK5 | percent response, % at 10 µM | Alexa488-MEK5 binding to MEKK2 mutant | 290,000 tested, 0.35% active; in the data active = percent response above about 24%, passing the limit was not always enough
UBC13 polyUb = UBC13 polyubiquitin chain formation inhibitors, primary screen, biochemical, TR-FRET, uHTS | Ubiquitin-conjugating enzyme E2 N (Homo sapiens), P61088 | inhibition, % at 20 µM | 330,000 tested, 0.47% active | AID 485273, 2010; in the data active = inhibition above about 45%, passing the limit was not always enough
Target sequence (P61088 whole entry, looked up): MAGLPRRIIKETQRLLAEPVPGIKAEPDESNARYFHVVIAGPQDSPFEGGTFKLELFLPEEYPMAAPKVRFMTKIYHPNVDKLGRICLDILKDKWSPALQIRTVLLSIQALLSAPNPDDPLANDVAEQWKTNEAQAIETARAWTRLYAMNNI
MEKK2wt confirm = modulators of MEK5 binding to wildtype MEKK2, confirmation, biochemical, single concentration, multiplex bead flow cytometry; shares compounds with MEKK3 PB1 HTS; Alexa488-MEK5 binding to MEKK2 WT; actives lie on both sides; binding response (% of control), % at 10 µM; 5,900 tested, 2.4% active; AID 1892, 2009; in the data active = binding response below about 16% or above about 210%; inactive = in between
MEKK2mut-MEK5 = mutant MEKK2 PB1-MEK5 binding signal retest – biochemical, single concentration, multiplex bead flow cytometry, confirmation | shares compounds with MEKK3 PB1 HTS | Alexa488-MEK5 binding to MEKK2 mutant | percent response, % at 10 µM | 5,900 tested, 2% active | AID 1893, 2009; in the data active = percent response mostly above about 71%, no sharp cut-off; inactive = mostly below about 38%;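 also: higher means compound restores mutant binding toward wildtype level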
MEKK3 confirm = MEKK3 wild-type PB1 binding to MEK5, inhibitors, confirmation, biochemical, bead multiplex flow cytometry, single concentration, wildtype. Alexa488-MEK5 binding to MEKK3; stronger effect = lower value. AID 1894, 2009. 5,900 tested, 1.8% active. shares compounds with MEKK3 PB1 HTS. binding response (% of control), % at 10 µM;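 active = binding response below 72% of control, or above a set upper limit, though filed actives all read lower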
Each line names hits and unclear results; the compound was inactive in the other large screens (follow-up assays come after a bar, where shown); [ ] = dose if it differs, or a comment.

Cc1nc(NC(=O)COC(=O)C2CC3CCCC(C2)C3=O)c(Cl)cc1Cl (stereo unspecified)	none (no result: MEKK3 PB1 HTS, MEKK2 WT-MEK5, Rce1 inh, MEKK2 mut-MEK5)
O=C(NCCc1ccccc1)c1cccc([N+](=O)[O-])c1	MEKK3 PB1 HTS 130.0 | MEKK2wt confirm inactive | MEKK2mut-MEK5 inactive | MEKK3 confirm inactive
CCN1CCN(Cc2ccc(NC(=O)c3ccc(C)c(NC(=O)c4nccnc4N)c3)cc2C(F)(F)F)CC1	none
CC(=O)c1ccc(NC(=O)C(C)n2c3ccccc3c3nc(=O)cc(C)n32)cc1 (stereo unspecified)	MEKK3 PB1 HTS 44[inhibitor] | MEKK2wt confirm inactive | MEKK2mut-MEK5 inactive | MEKK3 confirm inactive
O=C(c1ccco1)N1N=C(c2cccs2)CC1c1ccccc1O (stereo unspecified)	none
CCOc1cc(CNCc2ccccc2)ccc1OCc1ccc(Cl)cc1	MEKK2 WT-MEK5 160 | MEKK2wt confirm inactive | MEKK2mut-MEK5 inactive | MEKK3 confirm inactive
COc1ccc(-c2cn3cc([N+](=O)[O-])ccc3n2)cc1OC	MEKK3 PB1 HTS 75[inhibitor] | MEKK2wt confirm inactive | MEKK2mut-MEK5 inactive | MEKK3 confirm inactive
CN(C)c1ccc(/C=C/c2ccc3ccccc3n2)cc1	none (no result: UBC13 polyUb)
Cc1ccc(S(=O)(=O)NN)c(C)c1N1CCCC1=O	MEKK3 PB1 HTS 44.0[inhibitor] | MEKK2wt confirm inactive | MEKK2mut-MEK5 inactive | MEKK3 confirm inactive
CCc1ccccc1Nc1cc(C(=O)NCc2ccccn2)c2ccccc2n1	MEKK3 PB1 HTS 131 (no result: Rce1 inh) | MEKK2wt confirm inactive | MEKK2mut-MEK5 inactive | MEKK3 confirm inactive
COc1ccc(C(CCN2CCCC(C)C2)c2c(OC)cc(OC)c3c2OC(=O)CC3c2cc(OC)c(OC)c(OC)c2)cc1 (stereo unspecified)	MEKK2 WT-MEK5 145.0 | MEKK2wt confirm inactive | MEKK2mut-MEK5 inactive | MEKK3 confirm inactive
Cc1ccc(NC(=O)CCn2nc(C)cc2C)cc1	MEKK3 PB1 HTS 142.0, MEKK2 WT-MEK5 139.0 | MEKK2wt confirm inactive | MEKK2mut-MEK5 inactive | MEKK3 confirm inactive
COc1ccc(CC2(CO)CCN(S(=O)(=O)c3cccc4cccnc34)CC2)cc1	none
CCc1ccc(C(=O)NC(CCSC)C(=O)OC)cc1 (stereo unspecified)	MEKK3 PB1 HTS 3.0[inhibitor], MEKK2 WT-MEK5 3.0[inhibitor] | MEKK2wt confirm inactive | MEKK2mut-MEK5 inactive | MEKK3 confirm inactive
CCN(CC)c1ccc(/C=C(/C#N)c2nc3ccc(C)cc3[nH]2)c(OC(C)C)c1	MEKK2 mut-MEK5 95 | MEKK2wt confirm inactive | MEKK2mut-MEK5 inactive | MEKK3 confirm inactive
O=C(CN(CC1CCCO1)C(=O)CNS(=O)(=O)c1ccc(Cl)cc1)NC1CCCC1 (stereo unspecified)	none
CCN1CCN(Cc2c(O)ccc3c2O/C(=C\C=C\c2ccccc2OC)C3=O)CC1	MEKK3 PB1 HTS 133.0 | MEKK2wt confirm inactive | MEKK2mut-MEK5 inactive | MEKK3 confirm inactive
O=C(COc1ccc(Br)cc1)N1CCNC1=O	none
CCc1nnc(NC(=O)C2CC(=O)N(Cc3ccco3)C2)s1 (stereo unspecified)	MEKK3 PB1 HTS 122 | MEKK2wt confirm inactive | MEKK2mut-MEK5 inactive | MEKK3 confirm inactive
C=CCNC(=O)/C=C/c1cccs1	MEKK3 PB1 HTS 135 | MEKK2wt confirm inactive | MEKK2mut-MEK5 inactive | MEKK3 confirm inactive
CC(OC(=O)C1CC1)C(=O)Nc1cc(Cl)cc(Cl)c1 (stereo unspecified)	none (no result: MEKK3 PB1 HTS, MEKK2 WT-MEK5, Rce1 inh, MEKK2 mut-MEK5)
Cc1ccc(C)c(NC(=O)C(=O)NCCc2c[nH]c3ccccc23)c1	MEKK3 PB1 HTS 34.0[inhibitor], MEKK2 WT-MEK5 35.0[inhibitor] | MEKK2wt confirm inactive | MEKK2mut-MEK5 inactive | MEKK3 confirm inactive
Cc1cc(=O)[nH]n(CCO)c1=O	none (no result: Rce1 inh)
CC12CC(c3ccccc3O1)C(C(=O)NCc1ccccc1)C(=O)N2 (stereo unspecified)	MEKK3 PB1 HTS 81.0[inhibitor] | MEKK2wt confirm inactive | MEKK2mut-MEK5 inactive | MEKK3 confirm inactive
CC(C)C[C@H]1CN=C(Nc2ccccc2)N1CCCC1CCCC1	Rce1 inh inconclusive
Cc1cccnc1CNC(=O)C1CCC(=O)N(CCc2cccc(F)c2)C1 (stereo unspecified)	none
CCn1cc(CCCC(=O)NCc2cccc(OC)c2)c2ccccc21	none
CCNc1ccc(C(=O)OCC(=O)c2cc(C)n(Cc3ccc4c(c3)OCO4)c2C)cc1[N+](=O)[O-]	none
O=C(NC(=S)NCC1CCCO1)c1ccc([N+](=O)[O-])cc1 (stereo unspecified)	none
Cc1ccc(S(=O)(=O)N(CC(=O)Nc2cccc(C)c2C)C(=O)N2CCN(C)CC2)cc1	none (no result: MEKK3 PB1 HTS, MEKK2 WT-MEK5, MEKK2 mut-MEK5)
O=C1/C(=C/c2ccco2)Oc2c1ccc(O)c2CN1CCCCC1	none
CC(C)CCNC(=O)COc1ccc(N(C)S(=O)(=O)c2ccc(F)cc2)cc1	none
CN(C)c1nc(NCc2ccccc2)nc(N/N=C/c2cccc(Br)c2)n1	MEKK2 WT-MEK5 139.0 (no result: Rce1 inh) | MEKK2wt confirm inactive | MEKK2mut-MEK5 inactive | MEKK3 confirm inactive
COc1ccc(CN2CC(C(=O)NCCCN3CCCCCC3)CC2=O)cc1 (stereo unspecified)	MEKK2 WT-MEK5 137 | MEKK2wt confirm inactive | MEKK2mut-MEK5 inactive | MEKK3 confirm inactive
Cc1ccc(C2=NN(C(=O)c3cccs3)C(c3ccccc3O)C2)cc1 (stereo unspecified)	none
O=C1OC(c2ccccc2)=C/C1=C\N1CCOCC1	MEKK3 PB1 HTS 2.0[inhibitor], MEKK2 WT-MEK5 2.0[inhibitor] | MEKK2wt confirm inactive | MEKK2mut-MEK5 inactive | MEKK3 confirm inactive
O=C(N/N=C\C=C\c1ccc2c(c1)OCO2)c1cccnc1	MEKK3 PB1 HTS 135.0 | MEKK2wt confirm inactive | MEKK2mut-MEK5 inactive | MEKK3 confirm inactive
COc1ccc(OC)c(NC(=O)COC(=O)CN2C(=O)NC3(CCCC3)C2=O)c1	none (no result: MEKK3 PB1 HTS, MEKK2 WT-MEK5, Rce1 inh, MEKK2 mut-MEK5)
Cc1onc(-c2ccccc2Cl)c1C(=O)NCCn1c(C)cc2ccccc21	MEKK3 PB1 HTS 71[inhibitor] (no result: MEKK2 WT-MEK5) | MEKK2wt confirm inactive | MEKK2mut-MEK5 inactive | MEKK3 confirm inactive
O=C(Nc1ccccn1)C1(c2cccs2)CCOCC1	none
